Results reported in article PMC4336329 (PLoS ONE, 2015).
In all, about 310,000 compounds went through this assay and about 14,000 (4.5%) showed an effect of 50% or more. The effect is printed as a negative number. This is one part of a sample in which strong results are shown more often than they occur.

What follows are compounds tested against human ether-à-go-go-related gene (hERG) potassium channel (human, UniProt Q12809) (assay: primary screen, population patch clamp on CHO cells stably expressing hERG; higher = less effect of the substance).
human ether-à-go-go-related gene (hERG) potassium channel, sequence (Q12809 whole entry, looked up): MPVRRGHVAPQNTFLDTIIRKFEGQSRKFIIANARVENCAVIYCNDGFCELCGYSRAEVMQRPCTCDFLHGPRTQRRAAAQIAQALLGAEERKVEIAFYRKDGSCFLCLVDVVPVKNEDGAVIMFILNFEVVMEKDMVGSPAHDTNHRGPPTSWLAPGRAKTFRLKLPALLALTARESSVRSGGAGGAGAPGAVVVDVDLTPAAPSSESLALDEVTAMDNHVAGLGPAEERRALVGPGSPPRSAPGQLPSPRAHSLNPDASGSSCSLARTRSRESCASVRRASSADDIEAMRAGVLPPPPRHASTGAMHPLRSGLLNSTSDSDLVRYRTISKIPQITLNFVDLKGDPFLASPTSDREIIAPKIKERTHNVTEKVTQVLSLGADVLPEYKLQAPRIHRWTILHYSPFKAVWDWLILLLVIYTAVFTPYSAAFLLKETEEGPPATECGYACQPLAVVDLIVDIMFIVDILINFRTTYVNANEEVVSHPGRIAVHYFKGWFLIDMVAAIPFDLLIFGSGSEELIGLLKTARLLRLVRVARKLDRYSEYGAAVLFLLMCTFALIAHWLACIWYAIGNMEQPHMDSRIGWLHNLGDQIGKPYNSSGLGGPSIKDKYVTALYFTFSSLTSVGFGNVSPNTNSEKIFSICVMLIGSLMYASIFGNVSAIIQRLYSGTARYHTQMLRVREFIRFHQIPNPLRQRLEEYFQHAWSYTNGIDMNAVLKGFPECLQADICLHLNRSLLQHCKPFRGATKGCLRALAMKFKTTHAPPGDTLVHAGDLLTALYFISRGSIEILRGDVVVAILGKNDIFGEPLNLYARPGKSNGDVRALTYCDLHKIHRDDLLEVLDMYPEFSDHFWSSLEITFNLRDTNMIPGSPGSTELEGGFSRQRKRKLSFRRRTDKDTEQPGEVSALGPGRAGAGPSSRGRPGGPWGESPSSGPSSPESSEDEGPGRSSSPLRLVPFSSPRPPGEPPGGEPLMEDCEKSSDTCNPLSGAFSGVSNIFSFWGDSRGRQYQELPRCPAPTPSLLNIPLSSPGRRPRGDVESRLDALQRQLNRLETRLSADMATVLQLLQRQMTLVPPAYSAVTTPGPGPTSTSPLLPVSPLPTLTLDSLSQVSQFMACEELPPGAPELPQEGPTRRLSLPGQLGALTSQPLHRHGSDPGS
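Also: peak tail current of the secondary pulse compared with the same well before compound.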

Compound | hERG current change (%, negative = inhibition) at 10uM [%]
O=C(Cc1cccs1)N1CCC(c2nc3c(nnn3Cc3ccccc3)c(=O)[nH]2)CC1 | -56
COc1ccc2nc(N3CCCC(C(=O)NCCCN4C(C)CCCC4C)C3)sc2c1 (stereo not shown) | -34.1
COC(=O)c1ccc(CC(=O)c2c(C)cc(O)cc2O)o1 | 0.801
COc1ccc(/C(C)=N/NC(=O)Cc2ccc(Cl)cc2)cc1 | 14.6
CC1=C(C(=O)N(C)C)C(c2ccccc2OC(F)F)NC(=O)N1 (stereo not shown) | 3.49
COc1ccccc1NC(=O)Cn1c(C)nc2c(sc(=S)n2Cc2ccco2)c1=O | -32.6
CCOc1ccc(NC(=O)N2CC=C(n3c(=O)[nH]c4ccccc43)CC2)cc1 | -8.9
C/C=C(/C)C(=O)O[C@@H]1c2c(ccc3ccc(=O)oc23)OC(C)(C)[C@@H]1OC(=O)/C(C)=C\C | -8.07
COc1cccc(OCC(O)CNC(C)c2ccccc2)c1.Cl (stereo not shown) | 2.14
CCN(Cc1cnn(C)c1)C(=O)c1ccc(OC2CCN(S(=O)(=O)N(C)C)CC2)cc1 | 19.1
CCOc1ccc(C(=O)OCCN(C)C)cc1.Cl | -10.3
CC[N+](C)(C)CC/C=C1/c2ccccc2Sc2ccc(Cl)cc21.[Br-] | -25.3
CN(C)c1ccc(C2Nc3ccccc3C(=O)N2NS(C)(=O)=O)cc1 (stereo not shown) | 14.2
CC1(C)Cc2nc3oc4c(=O)n(CC(=O)Nc5ccccc5)cnc4c3cc2CO1 | 5.24
Cc1ccc(NC(=S)N(C)N)cc1Cl | 16.8
COc1cccc(C2(c3cccc(OC)c3)CC2C(=O)Nc2ccccc2Cl)c1 (stereo not shown) | 14
CC(Sc1nc2cc(Cl)ccc2s1)C(=O)Nc1ccc2c(c1)OCO2 (stereo not shown) | 6.08
COc1ccccc1NC(=O)CCCCC(=O)Nc1ccccc1OC | 7.88
CC(C)CNC(=O)COC(=O)/C=C/c1ccccc1[N+](=O)[O-] | 5.61
CC/C(=N\Nc1ccc([N+](=O)[O-])cc1[N+](=O)[O-])c1ccc(O)cc1 | 21.7
COC(=O)c1ccc(NC(=O)COC(=O)C2CCC2)cc1 | 4.03
CCOc1ccc(CCNC(=O)c2ccc(CS(=O)Cc3ccc(Cl)cc3)o2)cc1 (stereo not shown) | -14.1
O=C(Nc1ccc(C(=O)N2CCCCC2)cc1)c1ccccc1Br | 8.24
CCOc1ccc(NC(=O)CSc2nc3ccccc3c(=O)n2CCNC(C)=O)cc1 | -6.93
O=C(O)C1=CC[C@@H](c2ccc(Cl)cc2)N(S(=O)(=O)c2ccc(Cl)cc2)[C@H]1c1ccc(F)cc1 | 4.97
Fc1cccc(NC(=S)Nc2ccc(Br)cc2)c1 | 10.3
CC(Oc1ccc(F)cc1)C(=O)N(CCC1=CCCCC1)c1c(N)n(Cc2ccccc2)c(=O)[nH]c1=O (stereo not shown) | -52
Cc1cc(C)c(C)c(S(=O)(=O)N2CCN(c3ncnc4sc(C)c(C)c34)CC2)c1C | 8.21

Compound | hERG current change (%, negative = inhibition) at 10uM [%]
O=C1N(Cc2cccc(Cl)c2)C[C@@H]2C[C@@H](c3c[nH]c4ccccc34)N3CCC[C@@]123 | -74.8
Cc1nc2ccc([N+](=O)[O-])cc2c(=O)n1Cc1ccc(F)cc1 | -26.2
Cc1cc2nnc(SCC(=O)Nc3cc(S(=O)(=O)N4CCOCC4)ccc3Cl)n2c2ccccc12 | -20.5
COc1ccc(/C=N/NC(=O)C(C)Sc2ccccn2)cc1[N+](=O)[O-] (stereo not shown) | -7.8
Cc1ccc(-n2c(SCC(=O)NCC3CCCO3)nnc2-c2ccoc2C)cc1 (stereo not shown) | -55.6
CCN(CC)S(=O)(=O)c1ccc(N2CCN(C)CC2)c(NC(=O)CSCC(=O)Nc2cccc(C)c2)c1 | -13
O=C(Nc1ccc(F)cc1)C1CCN(c2ncnc3c2nc2n3CCCCC2)CC1 | -7.35
O=C(CN1C(=O)C2CCCCC2C1=O)Nc1ccccc1N1CCCC1 (stereo not shown) | 1.43
CN(C)c1ccc(/C=N/NC(=O)c2ccccc2)cc1 | 10.9
CCC(CC)C(=O)N1CC(=O)Nc2ccc(Br)cc2C1c1ccccc1 (stereo not shown) | -73.5
Cc1cc(NCCC(C)C)n2nc(C)c(-c3ccccc3)c2n1 | 1.03
CC(=O)c1ccc(N2CCN(C(=O)C3CCCN3S(=O)(=O)c3cccc4nsnc34)CC2)cc1 (stereo not shown) | -1.72
CCN1CCN(C2=NC(=O)/C(=C/c3ccc(C)o3)S2)CC1 | -20.9
CCN(CC)CCN1C(=O)C2C3c4ccccc4C(c4ccccc43)C2C1=O (stereo not shown) | -2.51
COc1ccc(C(=O)CCN2CCCCCC2)cc1.Cl | -20
CN(CCOc1ccccc1)C(=O)c1ccc(F)c(S(=O)(=O)N2CCOCC2)c1 | -10.8
CC(C)(C)c1ccc(C(=O)NCCN2CCOCC2)cc1 | 1.01
CC#CP(=O)(OCC)C(O)(c1ccccc1)C(F)(F)F (stereo not shown) | -3.29
O=C(Nc1ccc(Cl)cc1)N1CCCN(Cc2ccc(F)cc2)C1 | -75.4
CC(C)(C)[C@H]1C=C(C(=O)N2CCN(Cc3ccc4c(c3)OCO4)CC2)O[C@@H](OCc2ccc(CO)cc2)C1 | -33.7
O=C(c1ccc([N+](=O)[O-])s1)N1CCN(c2ccccc2)CC1 | -25.8
CCOCCCn1c(=N)c(C(N)=S)cc2c(=O)n3cccc(C)c3nc21 | -82.6
COc1cccc(-c2nc(C#N)c(N3CCN(C(=O)c4ccco4)CC3)o2)c1 | -35.1
Cc1ccc2[nH]c3c(=O)n(CC(=O)Nc4ccccc4N4CCN(C)CC4)ncc3c2c1 | -5.73
COc1cc2c(cc1O)[C@@H]1Cc3cc(O)c(OC)cc3[C@H](C2)N1C | 11.3
COc1cc(NS(=O)(=O)c2ccc(N)cc2)nc(OC)n1 | 9.57
Cc1ccc2[nH]c(=O)c(CN(Cc3ccccc3)C(=S)NCCCN(C)C)cc2c1 | -24.9
